PubChem BioAssay AID1159580 (chemical genetic matrix, 2015)
Among all 5,500 compounds or so, about 2,000 (36%) were called active. Another 18% or so got no clear call; they are omitted. No stated cut-off is given here; in the data, active means normalized growth mostly below about 0.91 (no sharp cut-off); inconclusive means no clear call, values can overlap the other calls; inactive means mostly above about 0.92. This is one part of the list.

Assay: chemical genetic growth profiling, strain panel (AID 1159580);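 further: tested at 20 µM; growth read once vehicle control cultures reached saturation at 30 °C; 1 = growth at the plate median or of vehicle wells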
Conditions: growth OD

Measured: normalized growth

Cc1ccsc1/C=C/C1=NCCCN1C
inactive: S. cerevisiae deletion strains, locus YJR075W, strain HOC1, stronger effect = lower value 0.991 | S. cerevisiae deletion strains, locus YKL009W, strain mrt4, stronger effect = lower value 0.982 | S. cerevisiae deletion strains, locus YKL068W, stronger effect = lower value 0.967 | S. cerevisiae deletion strains, locus YKL085W, strain MDH1 (second series), stronger effect = lower value 0.979 | S. cerevisiae deletion strains, locus YKL085W, strain MDH1, stronger effect = lower value 0.979 | S. cerevisiae deletion strains, locus YKL160W, strain elf1, stronger effect = lower value 0.999 | S. cerevisiae deletion strains, locus YKL190W, strain CNB1, stronger effect = lower value 1.02 | S. cerevisiae deletion strains, locus YKR001C, strain vps1, stronger effect = lower value 0.944 | S. cerevisiae deletion strains, locus YKR026C, strain gcn3, stronger effect = lower value 0.994 | S. cerevisiae deletion strains, locus YKR091W, strain srl3, stronger effect = lower value 0.994 | S. cerevisiae deletion strains, locus YLL001W, strain dnm1, stronger effect = lower value 0.979 | S. cerevisiae deletion strains, locus YLL026W, stronger effect = lower value 0.99 | S. cerevisiae deletion strains, locus YLL041C, strain sdh2, stronger effect = lower value 0.988 | S. cerevisiae deletion strains, locus YLR027C, strain aat2, stronger effect = lower value 0.998 | S. cerevisiae deletion strains, locus YLR039C, strain RIC1, stronger effect = lower value 0.947 | S. cerevisiae deletion strains, locus YLR058C, strain SHM2, stronger effect = lower value 1.01 | S. cerevisiae deletion strains, locus YLR102C, strain apc9, stronger effect = lower value 0.984 | S. cerevisiae deletion strains, locus YLR113W, strain HOG1, stronger effect = lower value 0.963 | S. cerevisiae deletion strains, locus YLR221C, strain rsa3, stronger effect = lower value 0.983 | S. cerevisiae deletion strains, locus YLR258W, strain gsy2, stronger effect = lower value 0.988 | S. cerevisiae deletion strains, locus YLR262C, strain YPT6 (second series), stronger effect = lower value 0.97 | S. cerevisiae deletion strains, locus YLR262C, strain YPT6, stronger effect = lower value 0.946 | S. cerevisiae deletion strains, locus YLR268W, strain sec22, stronger effect = lower value 0.93 | S. cerevisiae deletion strains, locus YLR320W, strain mms22, stronger effect = lower value 0.991 | S. cerevisiae deletion strains, locus YLR330W, strain CHS5, stronger effect = lower value 1 | S. cerevisiae deletion strains, locus YLR342W, strain FKS1 (second series), stronger effect = lower value 1.08 | S. cerevisiae deletion strains, locus YLR342W, strain FKS1, stronger effect = lower value 1 | S. cerevisiae deletion strains, locus YLR357W, strain rsc2, stronger effect = lower value 0.967 | S. cerevisiae deletion strains, locus YLR370C, strain arc18, stronger effect = lower value 0.977 | S. cerevisiae deletion strains, locus YLR371W, strain rom2, stronger effect = lower value 0.973 | S. cerevisiae deletion strains, locus YLR384C, strain iki3, stronger effect = lower value 0.99 | S. cerevisiae deletion strains, locus YLR418C, strain cdc73, stronger effect = lower value 0.956 | S. cerevisiae deletion strains, locus YML016C, strain PPZ1, stronger effect = lower value 1.01 | S. cerevisiae deletion strains, locus YML032C, strain rad52, stronger effect = lower value 0.958 | S. cerevisiae deletion strains, locus YML120C, strain ndi1, stronger effect = lower value 0.991 | S. cerevisiae deletion strains, locus YML124C, strain tub3, stronger effect = lower value 0.991 | S. cerevisiae deletion strains, locus YMR058W, strain fet3, stronger effect = lower value 0.987 | S. cerevisiae deletion strains, locus YMR078C, strain ctf18, stronger effect = lower value 0.975 | S. cerevisiae deletion strains, locus YMR125W, strain sto1, stronger effect = lower value 0.994 | S. cerevisiae deletion strains, locus YMR129W, stronger effect = lower value 0.99 | S. cerevisiae deletion strains, locus YMR205C, strain PFK2, stronger effect = lower value 0.987 | S. cerevisiae deletion strains, locus YMR223W, strain ubp8, stronger effect = lower value 1.02 | S. cerevisiae deletion strains, locus YMR231W, strain pep5, stronger effect = lower value 0.987 | S. cerevisiae deletion strains, locus YMR263W, strain SAP30, stronger effect = lower value 0.994 | S. cerevisiae deletion strains, locus YMR307W, strain GAS1, stronger effect = lower value 1.07 | S. cerevisiae deletion strains, locus YNL067W, strain RPL9B, stronger effect = lower value 0.98 | S. cerevisiae deletion strains, locus YNL071W, strain lat1, stronger effect = lower value 0.988 | S. cerevisiae deletion strains, locus YNL128W, strain TEP1, stronger effect = lower value 1 | S. cerevisiae deletion strains, locus YNL153C, strain GIM3, stronger effect = lower value 1 | S. cerevisiae deletion strains, locus YNL183C, strain NPR1, stronger effect = lower value 0.952 | S. cerevisiae deletion strains, locus YNL209W, strain ssb2, stronger effect = lower value 0.984 | S. cerevisiae deletion strains, locus YNL233W, strain BNI4, stronger effect = lower value 1.01 | S. cerevisiae deletion strains, locus YNL248C, strain rpa49, stronger effect = lower value 0.997 | S. cerevisiae deletion strains, locus YNL250W, strain rad50, stronger effect = lower value 0.997 | S. cerevisiae deletion strains, locus YNL271C, strain bni1, stronger effect = lower value 0.976 | S. cerevisiae deletion strains, locus YNL298W, strain CLA4, stronger effect = lower value 0.974 | S. cerevisiae deletion strains, locus YNL307C, strain MCK1, stronger effect = lower value 0.976 | S. cerevisiae deletion strains, locus YNL322C, strain KRE1 (second series), stronger effect = lower value 0.987 | S. cerevisiae deletion strains, locus YNL322C, strain KRE1, stronger effect = lower value 1 | S. cerevisiae deletion strains, locus YNR049C, strain mso1, stronger effect = lower value 0.987 | S. cerevisiae deletion strains, locus YNR052C, strain pop2, stronger effect = lower value 0.976 | S. cerevisiae deletion strains, locus YOL006C, strain TOP1, stronger effect = lower value 0.921 | S. cerevisiae deletion strains, locus YOL012C, strain htz1 1.13 | S. cerevisiae deletion strains, locus YOL147C, strain pex11, stronger effect = lower value 0.992 | S. cerevisiae deletion strains, locus YOR001W, strain rrp6, stronger effect = lower value 1.01 | S. cerevisiae deletion strains, locus YOR061W, strain CKA2, stronger effect = lower value 1.01 | S. cerevisiae deletion strains, locus YOR069W, strain VPS5, stronger effect = lower value 1.01 | S. cerevisiae deletion strains, locus YOR070C, strain gyp1, stronger effect = lower value 0.983 | S. cerevisiae deletion strains, locus YOR080W, strain dia2, stronger effect = lower value 0.989 | S. cerevisiae deletion strains, locus YOR083W, strain WHI5, stronger effect = lower value 0.998 | S. cerevisiae deletion strains, locus YOR106W, strain vam3, stronger effect = lower value 0.994 | S. cerevisiae deletion strains, locus YOR136W, strain idh2, stronger effect = lower value 0.972 | S. cerevisiae deletion strains, locus YOR144C, strain elg1, stronger effect = lower value 0.977 | S. cerevisiae deletion strains, locus YOR184W, strain ser1, stronger effect = lower value 0.94 | S. cerevisiae deletion strains, locus YOR231W, strain MKK1, stronger effect = lower value 0.979 | S. cerevisiae deletion strains, locus YOR265W, strain rbl2, stronger effect = lower value 1.01 | S. cerevisiae deletion strains, locus YOR270C, strain vph1, stronger effect = lower value 1.01 | S. cerevisiae deletion strains, locus YOR290C, strain snf2, stronger effect = lower value 1 | S. cerevisiae deletion strains, locus YOR316C, strain cot1, stronger effect = lower value 0.956 | S. cerevisiae deletion strains, locus YPL051W, strain arl3, stronger effect = lower value 0.993 | S. cerevisiae deletion strains, locus YPL055C, strain LGE1, stronger effect = lower value 0.954 | S. cerevisiae deletion strains, locus YPL078C, strain atp4, stronger effect = lower value 0.992 | S. cerevisiae deletion strains, locus YPL106C, strain sse1, stronger effect = lower value 0.996 | S. cerevisiae deletion strains, locus YPL240C, strain hsp82, stronger effect = lower value 0.988 | S. cerevisiae deletion strains, locus YPL241C, strain CIN2, stronger effect = lower value 1.01 | S. cerevisiae deletion strains, locus YPL256C, strain CLN2, stronger effect = lower value 0.939 | S. cerevisiae deletion strains, locus YPR119W, strain clb2, stronger effect = lower value 0.981 | S. cerevisiae deletion strains, locus YPR141C, strain kar3, stronger effect = lower value 0.979 | S. cerevisiae deletion strains, locus YPR163C, strain tif3, stronger effect = lower value 0.983 | S. cerevisiae deletion strains, locus YPR167C, strain met16, stronger effect = lower value 0.97 | S. cerevisiae deletion strains, strain wtn01, stronger effect = lower value 0.949 | S. cerevisiae strains, strain wild type, stronger effect = lower value 1.01
